High-throughput results: PubChem, National Center for Advancing Translational Sciences (NCATS)
KB-3-1 cytotox = qHTS assay for MDR1-selective chemotherapeutics: Primary screen using the parental adenocarcinoma cell KB-3-1; Potency, µM (titrated, usually from 46.1 µM), most hits filed as cytotoxic; KB-3-1 viability, CellTiter-Glo ATP luminescence, 72 h; 400,000 compounds, 1.4% hits; further: nearly all actives have a fitted effect of over 60% in size
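Screening of KB-3-1 cells (DMEM, 10% FBS, phenol-red free) ran from lowest to highest compound concentration; after 72 h at 37 °C viability was read luminescently and curves fitted.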
HT1080 IDH1KD tx = qHTS for induction of synthetic lethality in tumor cells producing 2HG: qHTS for the HT-1080-IDH1KD cell line. Potency, µM (top dose mostly 46.1 µM), actives largely listed as cytotoxic. 360,000 compounds, 2% hits. AID 686971, 2013. HT-1080 IDH1 knockdown viability, ATP luminescence, 48 h
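After a 2 h attachment period, IDH1KD HT-1080 cells took pin-transferred compound for 48 h at 37 °C; ATP-based luminescence after 10 min room-temperature reagent incubation reported viability.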
HT1080NT lethal = qHTS for induction of synthetic lethality in tumor cells producing 2HG: qHTS for the HT-1080-NT fibrosarcoma cell line; AID 686970, 2013; HT-1080-NT fibrosarcoma viability, CellTiter-Glo ATP luminescence, 48 h; 360,000 compounds, 1.6% hits; Potency, µM (top dose mostly 46.1 µM), hits mostly cytotoxic;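 further: NT is the 2HG producing partner of a matched IDH1 knockdown line; nearly all actives have a fitted effect of over 55% in size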
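Fibrosarcoma NT cells, 750 per well in 5% FBS RPMI, were exposed to compound for 48 hours. Viability: CellTiter-Glo luminescence.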
KB-V1 cytotox = qHTS assay for MDR1-selective chemotherapeutics: Primary screen using the drug-selected MDR subline cells KB-V1. KB-V1 MDR cells viability, CellTiter-Glo, 72 h. Potency, µM (series often up to 46.1 µM), usual class: cytotoxic. 400,000 compounds, 3.4% hits. AID 1347076, 2019; further: nearly all actives have a fitted effect of over 60% in size
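Potencies derive from concentration-effect curves fitted to normalized luminescence (CellTiter-Glo) of KB-V1 cells treated for 72 h at 37 degrees C in phenol-red-free DMEM containing 10% FBS.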
DT40 TDP1 no CPT = qHTS for Inhibitors of human tyrosyl-DNA phosphodiesterase 1 (TDP1): qHTS in cells in absence of CPT; 420,000 compounds, 15% hits; Potency, µM (titrated, usually from 46.2 µM), hits mostly inhibitors; DT40 Tdp1-/- hTDP1 cells, no CPT, ATP luminescence, 48 h; further: nearly all actives have a fitted effect of over 55% in size
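Growth of hTDP1-complemented DT40 Tdp1-knockout cells is measured by ATP luminescence after at least 48 hr compound exposure at 37 °C, with DMSO substituting for the 20 nM CPT used in the parallel screen.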
DT40 TDP1 CPT = qHTS for Inhibitors of human tyrosyl-DNA phosphodiesterase 1 (TDP1): qHTS in cells in presence of CPT | chicken DT40 Tdp1-/-;hTDP1 cells + 20 nM CPT, ATP luminescence, 48 h | Potency, µM (series often up to 46.2 µM), most hits filed as inhibitors | 420,000 compounds, 12% hits | AID 686979, 2013; further: nearly all actives have a fitted effect of over 55% in size
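Cell growth measured by CellTiter-Glo luminescence after a minimum 48 h, 37 C compound exposure with 20 nM CPT in Tdp1-knockout DT40 cells stably expressing hTDP1, seeded 400/well; qHTS titration format.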
Hits are given with their value; n = inactive; u = inconclusive; x = not tested or not shown; ! = not confirmed by another sample. This is a sample that favours compounds with a hit; in the whole collection about 19% have one here. The call rests on the fitted dose curve; in most records, active means well fitted curve in the direction sought with a large enough effect; inconclusive means small, poorly fitted or top-dose-only effect, or another doubt; inactive means no such curve, though single readings can be large; an effect the other way counts as inactive or inconclusive.

SMILES | KB-3-1 cytotox | HT1080 IDH1KD tx | HT1080NT lethal | KB-V1 cytotox | DT40 TDP1 no CPT | DT40 TDP1 CPT
CCCCn1c(-c2nonc2NC(=O)c2ccccc2Cl)nc2ccccc21 | 3.3µM | n | n | u | 23µM | 10µM
O=C1OCc2cc(N=Nc3c(O)[nH]c(=O)[nH]c3=O)ccc21 | n | n | n | n | n | n
COC(=O)C1=C(c2cccc(C#N)c2)C[C@@H]2CC[C@H]1N2C(=O)N1CCC(O)CC1 | n | n | n | n | n | n
CC(C)(C)c1nc(N2CCN(C(=O)c3ccco3)CC2)c2nnn(Cc3ccccc3Cl)c2n1 | n | n | n | 11.6µM | 20.6µM | u
C[C@]12CCC3C(CC[C@H]4C[C@@H](O)[C@H](O)C[C@]34C)C1CC[C@@H]2O (stereo not given in full) | n | n | n | n | n | n
CN1C(=O)C(=Cc2ccccc2OCCOc2ccc([N+](=O)[O-])cc2)C(=O)N(C)C1=O | n | u | u | n | 23.1µM | u
CN1CC[C@@]2(C)c3cc(O)ccc3N(C)C12 (stereo not given in full) | u | x | x | u | u | 4µM
CN1Cc2c(ccc3c2OCO3)C2C(O)Cc3cc4c(cc3C21)OCO4 (stereo not given) | x | x | x | x | 1.88µM | 2.66µM
CC/C(=N\NC(=O)c1ccccc1)c1c(O)n(C2CCCCC2)c(=O)[nH]c1=O | n | n | n | n | n | n
CNC(=O)Oc1ccc2c(c1)[C@]1(C)CCN(C)[C@@H]1N2C | n | n | u | n | u | n
Nc1ncnc2c1ccn2[C@@H]1O[C@H](CO)[C@@H](O)[C@H]1O | 0.18µM | 0.82µM | 0.65µM | 0.21µM | 0.15µM | 0.021µM
O=C1CN=C(c2ccccc2)c2cc(Cl)ccc2N1CC1CC1 | x | x | x | x | 24µM | u
COC(=O)C1=C(c2ccc3ccccc3c2)C[C@@H]2CC[C@H]1N2C(=O)NCc1ccc(C(F)(F)F)cc1 | u | u | n | u | u | u
O=C(Nc1cccc(C(F)(F)F)c1)C1CCCN1S(=O)(=O)c1cccc2nsnc12 (stereo not given) | u | x | x | 7.3µM | u | 18µM
Cc1ccc(S(=O)(=O)N[C@@H](CCCCN)C(=O)CCl)cc1 | n | n | n | n | 8.41µM! | 8.41µM!
COC(COC(N)=O)C1=C(N2CC2)C(=O)C(C)=C(N2CC2)C1=O (stereo not given) | 4.1µM | 3.3µM | 6.5µM | u | 0.16µM | 0.16µM
COc1ccc(CN2CCN(c3ncnc4sc5c(c34)CCCC5)CC2)cc1F | x | x | x | x | 5.17µM | 8.2µM
Cc1cc(OC(C)C(=O)N[C@H](C(=O)O)c2ccccc2)c2c3c(c(=O)oc2c1)CCC3 (stereo not given in full) | n | n | n | n | n | n
Cc1ccc(-c2nn3c(=O)cc(CN4CCN(C(=O)COc5ccc(C)c(C)c5)CC4)nc3s2)cc1 | n | x | x | n | u | u
CC(C)(C)OC(=O)N1CCCC(C(=O)Nc2cccc(C(=O)NCCc3ccccc3)c2)C1 (stereo not given) | n | n | n | n | 20.6µM | 14.6µM
CCOc1cc2c(cc1OCC)-n1cccc1C(c1cccc(OCC)c1O)NC2 (stereo not given) | n | u | n | n | 16.4µM | u
